PubChem BioAssay

Experiment: viability profiling in RPMI8226 myeloma cells – cell-based, resazurin fluorescence, basal, 24 h, PK04 Diversity Set, profiling panel (AID 1180);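 further: RPMI8826 multiple myeloma cell line at 5000 cells per well; test concentration not given here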
Settings: higher = more signal
For `COCCOC(=O)N1C(=O)[C@@]2(c3cc(C#CC4=CCCCC4)ccc31)[C@H](C(=O)NC[C@H](O)c1ccccc1)[C@H]1C(=O)O[C@H](c3ccccc3)[C@H](c3ccccc3)N1[C@@H]2c1ccc(OCCO)cc1`, the z-score was -1.44.
For `CCC#CCN(Cc1ccccc1Br)[C@H](/C=C/c1ccccc1)[C@@H](O)Cc1ccccc1`, the z-score was 0.0518.
In the case of `C=C(CCCC)/C(=C/C[C@@H](OC(=O)c1ccncc1)c1cccc(OCCO)c1)c1cc(C(=O)OC)ccc1OC`, the z-score is reported as -0.647.
For `NC(=O)NCC#Cc1ccc2c(c1)[C@]1(C(=O)N2)[C@H](c2ccccc2OCCO)N2[C@H](c3ccccc3)[C@H](c3ccccc3)OC(=O)[C@H]2[C@@H]1C(=O)N1CCN(c2ncccn2)CC1`, the z-score was 1.19.
Compound `O=C1OCC=C[C@H]2OC34C=CCN(Cc5ccccc5)C(=O)[C@H]3N(CCO)C(=O)[C@@H]4[C@@H]12` (some centres not stated) has a z-score of 0.894.
Work on `Cc1ccc(S[C@]2(C(=O)NC(C)C)CC(=O)N(Cc3cc(C(F)(F)F)cc(C(F)(F)F)c3)[C@@H]2c2ccc(CO)cc2I)cc1` yielded a z-score of -2.55.
`COc1ccc(C(=O)Nc2ccc(CN3C(=O)[C@]4(O[C@H](CCn5cc(CCO)nn5)[C@@H]([Si](C)(C)c5ccc(OC)cc5)[C@@H]4C)c4ccccc43)cc2)cc1` gave a z-score of -3.23.
`COC(=O)[C@@]1(Cc2ccccc2)[C@H]2c3cc(C(=O)N4CCCC4)n(CCN4CNCC4=O)c3C[C@H]2CN1C(=O)c1ccccc1` showed a z-score of 0.742.
`CCCNC(=O)[C@@H]1c2ccccc2C(=O)N(C2CCCCC2)[C@H]1c1ccc(CO)cc1` showed a z-score of -0.154.
Work on `CC(C)C[C@@H]1NC(=O)[C@H]2C[C@@H](C(=O)NCCCCCC[N+](C)(C)C)[C@@H](c3ccc(O)cc3)N2C1=O` yielded a z-score of 0.985.
`O=C(NCc1ccccc1)[C@@]1(Cc2ccccc2)COC(c2ccc(OCCCO)cc2)=N1` gave a z-score of -5.69.
For `C=CCN1C(=O)[C@@]2(Cc3ccccc3)N=C(c3ccc(OCCCO)cc3)O[C@H]2c2ccccc21`, the z-score was -4.23.
`COCCCNC(=O)[C@@H]1c2ccccc2C(=O)N(CC23CC4CC(CC(C4)C2)C3)[C@H]1c1ccc(CO)cc1` gave a z-score of 0.0917.
`[N-]=[N+]=NCc1ccccc1[C@H]1OC(c2ccc(OCCCO)cc2)=N[C@@]1(Cc1ccccc1N=[N+]=[N-])C(=O)NCc1ccccc1` showed a z-score of -1.52.
Work on `O=C1C2C=CC(C(O)c3ccccc3)N(n3cnnc3)C2C(=O)N1Cc1ccccc1` (configuration not stated) yielded a z-score of -0.974.
Compound `CCCC[C@@H]1C[C@H]1[C@@H](NC(=O)c1ccccc1)c1ccccc1C(F)(F)F` has a z-score of 0.0311.
With `COc1ccc(CCN2C(=O)[C@@]3(c4ccc([N+](=O)[O-])cc4)CC(=O)N(CC45CC6CC(CC(C6)C4)C5)[C@@H]3c3ccc(CO)cc32)cc1` the z-score was 0.325.
In the case of `O=C1O[C@@H](c2ccccc2)[C@@H](c2ccccc2)N2[C@@H](c3ccc(OCCO)cc3)[C@]3(C(=O)Nc4ccc(C#CCCO)cc43)[C@@H](C(=O)N3CCN(c4ncccn4)CC3)[C@H]12`, the z-score is reported as 2.17.
`Cc1ccc(S[C@]2(C(=O)NC(C)C)CC(=O)N(C3Cc4ccccc4C3)[C@@H]2c2ccc(CO)cc2)cc1` gave a z-score of 0.33.
`O=C1O[C@H](c2ccccc2)[C@H](c2ccccc2)N2[C@H]1[C@@H](C(=O)Nc1nc3ccccc3s1)[C@]1(C(=O)Nc3ccc(C#CC4=CCCCC4)cc31)[C@H]2c1ccccc1OCCO` showed a z-score of -0.711.
For `C=CC[C@]1(C(=O)O)N=C(c2ccc(OCCCO)cc2)O[C@H]1c1ccccc1N=[N+]=[N-]`, the z-score was 0.248.
For `CCOC(=O)C1=C[C@@H](c2ccccc2)N(S(=O)(=O)c2ccc(C)cc2)[C@H]1c1ccc(F)cc1`, the z-score was -2.21.
For `C=CCC(OC(C)=O)[C@@H]1[C@@H](N(Cc2cccc3ccccc23)C(=O)c2ccc(C)cc2)c2cc(OCCCO)ccc2N1C(=O)c1ccc(-c2ccccc2)cc1` (some centres not stated), the z-score was 0.734.
Compound `COc1ccc(-c2cc3c(c(-c4ccccc4)n2)[Si](C(C)C)(C(C)C)O[C@H]3c2ccccc2)cn1` has a z-score of 0.184.
Work on `Cc1ccc(S[C@]2(C(=O)O)CC(=O)N(Cc3cc(C(F)(F)F)cc(C(F)(F)F)c3)[C@@H]2c2ccc(CO)cc2I)cc1` yielded a z-score of -1.47.
With `O=C1O[C@H](c2ccccc2)[C@H](c2ccccc2)N2[C@H]1[C@@H](C(=O)Nc1nc3ccccc3s1)[C@]1(C(=O)Nc3ccc(C#CC4(O)CCCCCC4)cc31)[C@H]2c1ccc(O)cc1` the z-score was -1.36.
In the case of `O=C1C2C=CC(C(O)C#Cc3ccccc3)N(Nc3ccccc3)C2C(=O)N1c1ccccc1` (configuration not stated), the z-score is reported as 0.0581.
